The list is not random: actives were taken first. Their share in the collection is about 19%.
Pf growth 96h = P. falciparum growth inhibition at 96 hour, primary screen for plastid delayed-death inhibitors; 320,000 compounds, 6.9% hits; P. falciparum luciferase reporter growth, 96 h; Potency, µM (top dose mostly 28.7 µM), usual class: inhibitors; AID 504834
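Infected RBCs, 2% Hct / 0.05% parasitemia final; luciferase-reporter P. falciparum; cpd 96 h, 37 C, 5% CO2; luciferase detection reagent; luminescence.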
Pf growth 48h = P. falciparum growth inhibition at 48 hours (one generation); AID 504832; Potency, µM (top dose mostly 28.7 µM), usual class: inhibitors; P. falciparum luciferase growth in erythrocytes, 48 h; 310,000 compounds, 5.9% hits
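Luciferase-expressing parasites in RBCs, 2% Hct / 0.1% parasitemia final; RPMI 1640 + 0.5% Albumax; 37 C, 5% CO2, one generation; luminescence read-out, lower signal = inhibition.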
MARV entry inh = inhibitors of Marburg virus binding or cell entry; Marburg virus pseudotyped entry inhibition, cell reporter; Potency, µM (top dose mostly 37.8 µM), actives largely listed as inhibitors; 300,000 compounds, 1.8% hits; AID 540276; calls by dose curve; tested in HEK293 cells
Shiga toxin inh = Shiga toxin inhibition. Vero cells, Shiga toxin protein synthesis inhibition reporter. inhibition, % at 38.7 µM. 290,000 compounds, 9.2% hits; in the data active = inhibition mostly above about 28%, no sharp cut-off; inactive = mostly below about 43%
Cycloheximide cs = affects cycloheximide protein synthesis inhibition readout, counter-screen; cell reporter, cycloheximide protein synthesis inhibition counterscreen; max response, %; 300,000 compounds, 12% hits; AID 2314; in the data active = max response mostly above about 13%, no sharp cut-off; inactive = mostly below about 14%; note: read at 38.3 µM for the half of the compounds with a filed dose
LASV entry inh = Lassa virus entry inhibition. Lassa virus pseudotype entry inhibition, cell reporter. Potency, µM (highest dose often 37.9 µM), hits mostly inhibitors. 300,000 compounds, 1.2% hits. AID 540256; calls by dose curve; tested in HEK293 cells; note: nearly all actives have a fitted effect of over 50% in size
Of the large screens only hits and unclear results are named; the others gave an inactive call. Unless noted, calls come from the whole dose curve; as a rule, active = well fitted inhibition curve with a large enough effect; inconclusive = small, poorly fitted or top-dose-only effect, or another doubt; inactive = no such curve, though single readings can be large or run the other way.

CCCCn1c(SCc2nc3ccccc3s2)nc2cc(S(N)(=O)=O)ccc21	Pf growth 96h inconclusive, MARV entry inh 1.8µM, LASV entry inh inconclusive (no result: Pf growth 48h)
N#CC1=C(N)Oc2cc(N)ccc2C1c1ccc(F)cc1 (centres undefined)	MARV entry inh inconclusive (no result: Pf growth 96h)
COc1ccc(OC)c(C(O)c2coc3ccc(O)c(CN4CCOCC4)c23)c1 (centres undefined)	Pf growth 48h 7.38µM, LASV entry inh inconclusive
Cc1c2cnn(CC(=O)N3CCC4(CC3)OCCO4)c(=O)c2c(C)n1Cc1ccccc1	none
COc1ccc(OC)c(C(=O)c2ccc(C(=O)Nc3ccccc3)cc2)c1	Pf growth 48h inconclusive, MARV entry inh inconclusive
CC(=O)c1cccc(OCc2cc(C(=O)N3CC4C[C@@H]5CC3C[C@H](C4)C5)no2)c1	Pf growth 48h inconclusive, Cycloheximide cs 29 (no result: MARV entry inh, LASV entry inh)
O=C(CCS(=O)(=O)c1ccc(Cl)cc1)Nc1ccc(F)cc1	Pf growth 96h 10µM
CCOC(=O)c1ccc(NC(=S)N2CCSC2c2ccc(OC)cc2)cc1 (centres undefined)	Shiga toxin inh 23, Cycloheximide cs 26, LASV entry inh inconclusive
CC(=O)c1ccc(NC(=O)CCc2ccc(C)o2)cc1	MARV entry inh inconclusive, Cycloheximide cs 13
O=C(Cc1ccccc1Cl)NNC(=O)Nc1ccccc1	MARV entry inh inconclusive
COc1ccc(CNC(=O)COC(=O)CC2CC3CCC2C3)cc1OC (centres undefined)	none
CN(c1ccccc1)S(=O)(=O)c1cccc(C(=O)NNC(=O)c2ccccc2)c1	MARV entry inh inconclusive
Cc1ccc(OCC(=O)NC2=NCCS2)cc1	MARV entry inh inconclusive, Cycloheximide cs 25, LASV entry inh inconclusive
CC1CCc2c(C(=O)Nc3nccs3)csc2C1 (centres undefined)	Pf growth 96h inconclusive, Pf growth 48h inconclusive, MARV entry inh inconclusive, Shiga toxin inh 69, Cycloheximide cs 37
COC(=O)C(C)n1nc(C)n(-c2ccc(C)cc2)c1=O (centres undefined)	none
C/C(=N\NC(N)=S)c1cc(-c2ccccc2)c(-c2ccccc2)s1	Pf growth 96h inconclusive, Pf growth 48h 9.28µM, MARV entry inh inconclusive, LASV entry inh inconclusive (no result: Shiga toxin inh)
O=C(COC(=O)c1cc[n+]([O-])cc1)Nc1ccccc1Cl	none
COc1cccc(NC(=O)CN(C)S(=O)(=O)c2ccc3nc(C)sc3c2)c1	none (no result: Pf growth 96h, Pf growth 48h, Shiga toxin inh, Cycloheximide cs)
CCOc1ccc2nc(NC(=O)Nc3cccs3)sc2c1	Shiga toxin inh 72, Cycloheximide cs 63, LASV entry inh inconclusive
COC(=O)c1cc(C(=O)Nc2ccc(C)cn2)cc([N+](=O)[O-])c1	Pf growth 96h 12µM
Cc1cccc(NC(=O)c2cc(-c3ccc(C)c(C)c3O)n[nH]2)c1	Shiga toxin inh 92, Cycloheximide cs 49 (no result: MARV entry inh, LASV entry inh)
Cc1ccc(-n2nc(C)c3c(-c4cccs4)c(C#N)c(N)nc32)cc1	Pf growth 96h inconclusive, Pf growth 48h inconclusive
COc1ccc(C2N=C(N)N=C(N)N2c2ccccc2OC)cc1OC (centres undefined)	Pf growth 96h inconclusive
Cc1cccc(N2C(=O)CC(N3CCOCC3)C2=O)c1 (centres undefined)	MARV entry inh inconclusive
O=C(c1ccc(CS(=O)Cc2ccccc2Cl)o1)N1CCN(c2cccc(Cl)c2)CC1 (centres undefined)	MARV entry inh inconclusive, LASV entry inh inconclusive
COc1ccc(/C=C2\Sc3ccc(C(=O)N4CCc5ccccc5C4)cc3N(C)C2=O)cc1	Pf growth 96h inconclusive (no result: LASV entry inh)
CCc1ccc(NS(=O)(=O)c2ccc3[nH]cc(C(=O)N4CCCCC4)c(=O)c3c2)cc1	none
O=C1NC(c2ccccc2)C(C(=O)c2cccs2)=C1O (centres undefined)	Pf growth 96h 11.7µM
CCOC(=O)C1(S(=O)(=O)c2ccccc2)CCN(Cc2ccc(Cl)cc2)CC1	Pf growth 96h 7.4µM, Pf growth 48h inconclusive
CCCCn1c(SC(C)C(=O)NCC2CCCO2)nc2cc(C(=O)OC)ccc2c1=O (centres undefined)	Pf growth 96h 8.3µM, Pf growth 48h 5.9µM (no result: Shiga toxin inh, Cycloheximide cs)
COc1cc(C(=O)NNC(=O)c2n[nH]c3ccccc23)cc(OC)c1OC	Pf growth 96h inconclusive (no result: MARV entry inh, Shiga toxin inh, Cycloheximide cs, LASV entry inh)
COC(=O)Cc1ccc(NC(=S)NCCO)cc1	none
COc1ccc(-c2nc(CC(=O)O)cs2)cc1OC	none (no result: Pf growth 96h, LASV entry inh)
COc1ccc(/C=C2/SC(=O)N(CC(O)Cn3c4ccccc4c4ccccc43)C2=O)cc1 (centres undefined)	Pf growth 96h inconclusive, Pf growth 48h inconclusive, MARV entry inh inconclusive
Cc1cc(N2CCN(S(=O)(=O)c3ccc(Cl)c(Cl)c3)CC2)c2ccccc2n1	Pf growth 48h 12µM (no result: MARV entry inh, LASV entry inh)
CN1CCN(C(=O)/C=C/c2ccccc2)CC1	none
Cc1cc(N2CCCCCC2)n2nc(C)c(-c3ccccc3)c2n1	Pf growth 96h inconclusive (no result: MARV entry inh, LASV entry inh)
